Assay outcomes: PubChem, National Center for Advancing Translational Sciences (NCATS)
TDP1 cell noCPT = qHTS for Inhibitors of human tyrosyl-DNA phosphodiesterase 1 (TDP1): qHTS in cells in absence of CPT. DT40 Tdp1-/- hTDP1 cells, no CPT, ATP luminescence, 48 h. Potency, µM (doses to about 46.2 µM), hits mostly inhibitors. 420,000 compounds, 15% hits; also: nearly all actives have a fitted effect of over 55% in size
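Seeded 400 DT40-hTDP1 cells/well (vehicle DMSO, no 20 nM CPT); pinned compounds; ≥48 hr at 37 °C; CellTiter-Glo luminescence as viability measure.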
HT1080NT lethal = qHTS for induction of synthetic lethality in tumor cells producing 2HG: qHTS for the HT-1080-NT fibrosarcoma cell line; HT-1080-NT fibrosarcoma viability, CellTiter-Glo ATP luminescence, 48 h; Potency, µM (titrated, usually from 46.1 µM), actives largely listed as cytotoxic; 360,000 compounds, 1.6% hits;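 also: NT is the 2HG producing partner of a matched IDH1 knockdown line; nearly all actives have a fitted effect of over 55% in size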
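Viability of the 2HG-overproducing fibrosarcoma line after 48 hours of compound exposure at 37 degrees C was determined by luminescence with CellTiter-Glo, and concentration-effect curves were then fitted and categorized.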
TGFb SMAD3 inh = qHTS for Inhibitors of TGF-b. Potency, µM (series often up to 46.1 µM), most hits filed as inhibitors. AID 588855, 2011. 410,000 compounds, 1.2% hits. HepG2 CAGA-GFP TGF-b/SMAD3 reporter, GFP fluorescence, 18 h; TGF-beta stimulated, 500 pg/mL final; also: nearly all actives have a fitted effect of over 65% in size
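First, reporter cells (HEPG2 CAGA-GFP) rested 2 h at 37 degrees C. Next, compounds were pinned in and TGF-beta added to 500 pg/mL final. After 18 h, GFP was imaged per cell and summed per well.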
TDP1 cell CPT = qHTS for Inhibitors of human tyrosyl-DNA phosphodiesterase 1 (TDP1): qHTS in cells in presence of CPT. chicken DT40 Tdp1-/-;hTDP1 cells + 20 nM CPT, ATP luminescence, 48 h. AID 686979, 2013. 420,000 compounds, 12% hits. Potency, µM (doses to about 46.2 µM), most hits filed as inhibitors; also: nearly all actives have a fitted effect of over 55% in size
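Chicken DT40 Tdp1-/- cells complemented with human TDP1, 400 cells/well, exposed to compounds plus 20 nM camptothecin for at least 48 h at 37 C; viability read as ATP content by CellTiter-Glo luminescence.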
HepG2 viability = qHTS for Inhibitors of TGF-b: Cytotox Counterscreen. HepG2 CAGA-GFP viability, ATP luminescence, 18 h. Potency, µM (series often up to 46.1 µM), usual class: cytotoxic. 410,000 compounds, 0.76% hits. AID 588856, 2011
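HepG2 CAGA-GFP cells (1000/well, DMEM with 1% FBS) received compound, then TGF-beta at 500 pg/mL final, and were incubated 18 hours at 37 degrees C. Viability was read by CellTiter-Glo luminescence. Media-only wells were set as complete cell-killing and DMSO as no toxicity.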
HT1080 IDH1KD tx = qHTS for induction of synthetic lethality in tumor cells producing 2HG: qHTS for the HT-1080-IDH1KD cell line. 360,000 compounds, 2% hits. AID 686971, 2013. Potency, µM (doses to about 46.1 µM), hits mostly cytotoxic. HT-1080 IDH1 knockdown viability, ATP luminescence, 48 h
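Assay cells: HT-1080 with IDH1 knockdown, 750 per well, RPMI/5% FBS. Exposure: 48 h at 37 °C following 2 h pre-incubation. Read: CellTiter-Glo luminescence; fitted concentration-response, curve class assigned.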
A number is an active result; 0 = inactive; ? = inconclusive; - = no result shown. Shown are actives, neighbours in structure and some others; about 17% of the full set was active somewhere. Calls follow the shape of the dose curve; as a rule, active = well fitted curve in the direction sought with a large enough effect; inconclusive = small, poorly fitted or top-dose-only effect, or another doubt; inactive = no such curve, though single readings can be large; an effect the other way counts as inactive or inconclusive.

SMILES	TDP1 cell noCPT	HT1080NT lethal	TGFb SMAD3 inh	TDP1 cell CPT	HepG2 viability	HT1080 IDH1KD tx
CC[n+]1c(/C=C(\C)Nc2ccccc2)sc2ccccc21	18.4µM	0	0	10.3µM	0	0
CCn1nc(-c2ccc(C)cc2)nc2c(=O)n(C)c(=O)nc1-2	2.2µM	-	0.5µM	1.6µM	0.71µM	-
COc1ccc(CCNC(=O)Nc2nc(C(N)Cc3ccccc3)cs2)cc1OC (stereo not drawn)	21µM	?	0	?	0	?
[O-]/[N+](=C\c1ccncc1)c1ccccc1	?	0	0	20.6µM	0	0
Cc1cc(C(=O)N2CCC2(C)C(=O)NCCC#N)nn1C (stereo not drawn)	0	0	0	0	0	0
O=C(NCc1cnc2ccccn12)C1CCC(=O)N(Cc2ccccc2F)C1 (stereo not drawn)	0	0	?	0	0	0
O=c1c(Cl)c(NCc2ccccc2)cnn1C12CC3CC(CC(C3)C1)C2	?	0	0	0	0	0
CCc1nc(SCC(=O)Nc2cccc(C(F)(F)F)c2)c2c(=O)n(C)c(=O)n(C)c2n1	9.2µM	0	0	?	0	0
Cc1cc(C)nc(N/N=C/c2ccco2)n1	0	0	0	0	0	0
COc1cccc(-c2ccc(NC(=O)C3CCCN(Cc4cccc(C)n4)C3)cc2)c1 (stereo not drawn)	23µM	?	?	?	0	?
C=CCNCCCCOc1ccc(OCc2ccccc2)cc1	23µM	0	0	?	0	0
COc1ccc(C(=O)NCC(c2ccc3c(c2)OCO3)N2CCOCC2)cc1 (stereo not drawn)	?	-	0	?	0	-
O=C(Nc1ccc(F)cc1)C1CCN(c2ncnc3c2nc2n3CCCCC2)CC1	18.4µM	0	?	?	0	0
O=C(NNC(=O)c1cc(OCC(F)(F)F)ccc1OCC(F)(F)F)c1ccc(Cl)c(Cl)c1	?	0	?	23µM	0	0
CC(C)CCNC(=O)Cc1ccc(Nc2nc(=S)[nH]c3ccccc23)cc1	?	0	0	0	0	0
COc1ccc(CNC(=O)c2cnc(N3CCOCC3)c3ccccc23)cc1	?	-	0	?	0	-
CCc1nn2c(=O)cc(COC(=O)c3cccc(NC(=O)c4cccs4)c3)nc2s1	15µM	-	0	?	0	-
CC1CC(C)CN(S(=O)(=O)c2ccc3c(c2)CC(C)N3C(=O)C2CCC2)C1 (stereo not drawn)	15µM	0	?	23µM	0	0
O=C1C(Nc2cccc(O)c2)=C(N2CCCCC2)C(=O)c2ccccc21	7.3µM	?	0	8.2µM	0	?
COc1ccc(N(CC(=O)Nc2cc(C)ccc2C)S(=O)(=O)c2ccccc2[N+](=O)[O-])c(OC)c1	12µM	0	0	?	0	0
Clc1ccc(C2CC(c3ccccc3)Nc3ncnn32)cc1 (stereo not drawn)	0	0	0	?	0	0
COC(=O)c1c(NC(=O)c2ccccc2F)sc(C(=O)N2CCOCC2)c1C	?	0	0	0	0	0
O=C(CCN1C(=O)/C(=C\c2ccc(F)cc2)SC1=S)Nc1ccccc1	0	0	0	0	0	0
O=C(CSc1ccc2c(c1)OCCO2)Nc1ccc(Br)cc1	0	0	?	0	0	0
CC1CCN(C(=O)C2CCN(S(=O)(=O)c3ccc4c(c3)CC(C)N4C(=O)C3CC3)CC2)CC1 (stereo not drawn)	?	0	0	0	0	0
CCCCN1C(C)=CC(=C2C(=O)c3ccccc3C2=O)C=C1C	?	0	0	0	0	0
CC(C)C(NCC(=O)Nc1ccccc1C(=O)NC1CC1)c1ccccc1 (stereo not drawn)	?	0	0	16µM	0	0
CCOC(=O)c1cc(-c2ccccc2)n(CCC(=O)Nc2ccc(C(F)(F)F)cc2)c1C	7.3µM	-	?	7.3µM	0	-
